# Assay results: PubChem BioAssay AID602440 (Sanford-Burnham Center for Chemical Genomics, 2012)
# The campaign covered roughly 360,000 compounds. About 2,300 (0.64%) were called active. This is one part of a sample in which actives are shown more often than they occur. Rule as the data show it: active = inhibition mostly above about 40% (no sharp cut-off); inactive = mostly below about 27%.
# Biological target: Sentrin-specific protease 8 (Homo sapiens) (UniProt Q96LD8)
# Test: human SENP8 protease inhibitors, primary screen, biochemical, fluorescence, Nedd8 protein substrate, uHTS (AID 602440)
# Settings: recombinant SENP8, Nedd8 substrate fluorescence; at 20 µM; active compounds read high
# Sequence of Sentrin-specific protease 8 (Homo sapiens) (Q96LD8 whole entry, looked up): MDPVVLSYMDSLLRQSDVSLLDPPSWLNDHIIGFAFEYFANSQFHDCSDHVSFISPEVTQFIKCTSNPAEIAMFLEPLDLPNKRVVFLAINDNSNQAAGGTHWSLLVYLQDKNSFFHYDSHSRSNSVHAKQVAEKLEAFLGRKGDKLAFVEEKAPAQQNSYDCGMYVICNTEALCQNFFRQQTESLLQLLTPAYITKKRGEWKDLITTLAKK
row,Structure (SMILES),inhibition
1,O=C1NC(c2ccccc2)CCC1(Cl)Cl (centres undefined),14.1% (inactive)
2,CN=C1SC(CC(=O)Nc2ccc(C(=O)O)cc2)C(=O)N1C (centres undefined),16.1% (inactive)
3,CCOC(=O)c1ccc(N2C(=O)CC(N(C)Cc3ccccc3)C2=O)cc1 (centres undefined),46.8% (active)
4,Cc1c(C(=O)N(Cc2ccccc2)Cc2cccnc2)cnn1-c1ccc(F)cc1,7.4% (inactive)
5,CN(CC(=O)Nc1ccccc1Cl)C(=O)c1ccccc1SCC(=O)N1CCCC1,3.2% (inactive)
6,O=C(N/N=C/c1ccc(Br)o1)c1cncc(Br)c1,-18.2% (inactive)
7,CCOCCCNC(=O)c1c[nH]c2cc(C)ccc2c1=O,5.8% (inactive)
8,NC(=O)C1CC(=O)N(c2ccc(OCC(=O)NCc3ccccc3)cc2)C1 (centres undefined),5.3% (inactive)
9,CC1CN(C(=O)c2ccccc2NS(=O)(=O)c2cccc([N+](=O)[O-])c2)CC(C)O1 (centres undefined),4.5% (inactive)
10,CC1Cc2[nH][nH]c(=O)c2C(C2CC2)O1 (centres undefined),19.9% (inactive)
11,CC1(C)Cc2cccc(OCC(N)=O)c2O1,20.9% (inactive)
12,CCN1CCC2(CC1)N=C(c1ccc(F)cc1)C(=S)N2C(=O)c1ccc(C)cc1,48.7% (active)
13,CCOc1ccc(C(C)NC(=O)CN2C(=O)NC3(CCCCC3)C2=O)cc1OCC (centres undefined),4.1% (inactive)
14,CCCCCCCCCCCCCCCC(=O)OC/C=C(C)/C=C/C=C(C)/C=C/C1=C(C)CCCC1(C)C,40.9% (active)
15,COc1ccc2c(c1)C(C)=CC(C)(C)N2C(=O)Nc1ccccc1,-486% (inactive)
16,O=C(c1cccc(F)c1)N1CCN(c2ccc([N+](=O)[O-])c3cccnc23)CC1,41.3% (active)
17,O=C(Nc1ccc(C(=O)O)c(O)c1)c1ccccc1,43.3% (active)
18,CCCCNC(=O)C(C)N(CCN(C)C)C(=O)CCCN1C(=O)NC(c2ccc(Cl)cc2)C(C(=O)OCc2ccccc2)=C1C (centres undefined),12.8% (inactive)
19,CCc1cccc(C)c1NC(=O)COC(=O)CC1CCCC1,40.9% (active)
20,CC1(C)CC(=O)C(N=Nc2ccc(S(=O)(=O)N3CCCCCC3)cc2)=C(O)C1,41% (active)

row,Structure (SMILES),inhibition
1,COc1ccc2[nH]c(=O)c(CN(Cc3cccnc3)S(=O)(=O)c3ccccc3F)cc2c1,-316% (inactive)
2,Cc1ccnc(N2CCN(C(=O)CSc3nc4ccccc4nc3N3CCCCC3)CC2)c1,-63.3% (inactive)
3,CCOC(=O)N1CCN(C(=O)C[C@@H]2C[C@@]3(C(=O)OC)CC(C)(C)CC=C3N(Cc3ccco3)C2=O)CC1,26.3% (inactive)
4,Cc1ccc(-c2nn(-c3ccccc3)cc2/C=C/C(=O)Nc2cccc(S(N)(=O)=O)c2)cc1,-81.3% (inactive)
5,COCCNc1nc(-n2nc(C)cc2C)nc2sc3c(c12)CCCC3,-415% (inactive)
6,COc1ccc2c(c1)c(=Cc1ccc(N(C)C)cc1)c1cc(-c3ccccc3)[n+](C)n12,-127% (inactive)
7,CCOc1ccc(C(CC(=O)O)NC(=O)C23CC4CC(CC(C4)C2)C3)cc1OC (centres undefined),9% (inactive)
8,O=C(CCNS(=O)(=O)c1ccccc1)NCCSc1ccc(Br)cc1,9% (inactive)
9,Cc1cc(C)nc(N/N=C/c2ccc([N+](=O)[O-])o2)n1,45.8% (active)
10,O=C1NC(=O)C2C1C(c1ccc([N+](=O)[O-])cc1)=NN2Cc1ccccc1 (centres undefined),-27.9% (inactive)
11,COc1ccccc1NC(=O)C1=C(C)Nc2nnnn2C1c1cccc(Br)c1 (centres undefined),6% (inactive)
12,CCc1nnc(NC(=O)CSc2nc3ccccc3c(=O)n2CCCOC)s1,23.2% (inactive)
13,COc1ccc(NS(=O)(=O)c2cc(NC(=O)CC(=O)c3ccc([N+](=O)[O-])cc3)ccc2C)cc1,6.3% (inactive)
14,O=C(N=C1SC2CS(=O)(=O)CC2N1Cc1ccccc1)c1ccccc1 (centres undefined),13.8% (inactive)
15,CCN(CC)CCCNC(=O)CCn1nc(-c2ccc(Cl)cc2)ccc1=O,13.2% (inactive)
16,COc1ccc([C@H]2N[C@]3(CCCN(Cc4ccco4)C3=O)[C@H]3C(=O)N(C)C(=O)[C@@H]23)cc1,-14% (inactive)
17,Cc1cccc(C)c1NC(=O)C(c1cccc2ccccc12)n1c(=O)c(-c2ccco2)nc2ccccc21 (centres undefined),-458% (inactive)
18,Cc1nc2ccccc2n1CC(O)c1ccccc1 (centres undefined),0.7% (inactive)
19,CCn1c2ccc(F)cc2c2nnc(SCCN3CCOCC3)nc21,11.3% (inactive)
20,COc1ccc(C(=O)N2CCC(C(=O)Nc3cccc(C)c3)CC2)cc1OC,9.3% (inactive)

row,Structure (SMILES),inhibition
1,CC(C)c1ccc(S(=O)(=O)N2CCN(C(=O)c3ccc(N4CCCC4)c([N+](=O)[O-])c3)CC2)cc1,11.9% (inactive)
2,CCCCn1c(N)c(N(CC(C)C)C(=O)c2ccc(Br)o2)c(=O)[nH]c1=O,-3.8% (inactive)
3,Cc1ccc2nc(Nc3ncc4c(n3)CC(C)(C)CC4=O)nc(C)c2c1,-28.2% (inactive)
4,c1ccc(-c2c[nH]c(-c3ccccc3)c2)cc1,-22% (inactive)
5,CCS(=O)(=O)Nc1ccc(C(=O)NCCSc2ccccc2)cc1,23.1% (inactive)
6,O=C1Nc2c(Br)cc(Br)cc2C1(O)N1CCOCC1 (centres undefined),60.2% (active)
7,Cn1c(=O)[nH]c(=O)c2c1nc(CN(Cc1ccccc1)Cc1ccccc1)n2CCN1CCOCC1,17.1% (inactive)
8,CC(C)c1nc2oc3c(N4CCN(C)CC4)ncnc3c2c2c1CCC2,-130% (inactive)
9,CCCC1CCC(=NNC(=S)NCCc2ccccc2)CC1 (centres undefined),45.2% (active)
10,O=C1NNC(c2ccccc2)=N/C1=C\c1ccc(Cl)cc1,64% (active)
11,Cc1ccc(Cl)c(OCC(=O)N2CCc3ccccc3C2)c1,20.7% (inactive)
12,O=C(CSc1nnnn1C1CCCC1)Nc1ccc2c(c1)OCCO2,7% (inactive)
13,Cc1c(CC(=O)N2CCN(C(=O)C3COc4ccccc4O3)CC2)c(=O)oc2c(O)c(O)ccc12 (centres undefined),-291% (inactive)
14,COc1ccc(C(=O)CCc2ccccc2O)c(OC)c1,9.3% (inactive)
15,O=C(CCC(=O)OCc1cccc(C(=O)Oc2ccccc2)c1)Nc1cccc2ccccc12,-5.4% (inactive)
16,CCOC(=O)CNC(=O)CN1C(=O)CCSc2ccccc21,16.5% (inactive)
17,Cc1ccc(N(C(=O)CC2NC(=O)NC2=O)C2(C(=O)NC3CCCC3)CCCCC2)cc1 (centres undefined),21.4% (inactive)
18,O=C(NCCOc1ccccc1)c1ccccc1F,5.5% (inactive)
19,CCN(CC)CCN(C)C(c1ccnc2ccccc12)c1nnnn1-c1ccc2c(c1)OCCO2 (centres undefined),7.5% (inactive)
